Several values for one entry are separate records, joined by “and”; a condition that tells them apart may be missing. Equal entries are not always repeated. Some structures have more than one record in an assay (separate samples or runs), and their calls can disagree. Activity calls are given as the source filed them. Unless noted, calls follow the shape of the dose curve; as a rule, active = well fitted curve in the direction sought with a large enough effect in the repeat runs; inconclusive = weak or mixed curves; inactive = no such curve, though single readings can be large; an effect the other way counts as inactive or inconclusive.
What was measured:
[1] = qHTS assay for identifying genotoxic compounds that show differential cytotoxicity against isogenic chicken DT40 cell lines with known DNA damage response pathways - wild type cell line (AID 743012); settings: DT40 wild type chicken cells viability, CellTiter-Glo, 40 h; series mostly up to 68.4 µM; also: nearly all actives have a fitted effect of over 60% in size; also: potency is read from the fitted curve at half-maximal effect
How it was run: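 Viability of DNA repair-proficient chicken DT40 cells was assessed by CellTiter-Glo luminescence following 40 h compound exposure at 37 C/5% CO2.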

[2] = qHTS assay for identifying genotoxic compounds that show differential cytotoxicity against isogenic chicken DT40 cell lines with known DNA damage response pathways - Rev3 mutant cell line (AID 743014); settings: chicken DT40 Rev3-/- viability, CellTiter-Glo, 40 h; series mostly up to 68.4 µM; also: nearly all actives have a fitted effect of over 55% in size; also: potency is read from the fitted curve at half-maximal effect
[3] = qHTS assay for identifying genotoxic compounds that show differential cytotoxicity against isogenic chicken DT40 cell lines with known DNA damage response pathways - Rad54/Ku70 mutant cell line (AID 743015); settings: DT40 Rad54/Ku70 mutant viability, CellTiter-Glo, 40 h; series mostly up to 66.8 µM; also: nearly all actives have a fitted effect of over 60% in size; also: potency is read from the fitted curve at half-maximal effect
[4] = qHTS assay to identify small molecule antagonists of the estrogen receptor alpha (ER-alpha) signaling pathway - cell viability counter screen (AID 743074; calls by dose curve; also: nearly all actives have a fitted effect of over 45% in size); settings: ERalpha-bla HEK293 viability, CellTiter-Glo luminescence, 18 h; series mostly up to 69.4 µM
[5] = qHTS assay to identify small molecule antagonists of the estrogen receptor alpha (ER-alpha) signaling pathway using the BG1 cell line - cell viability counter screen (AID 743081); settings: BG1Luc4E2 viability, CellTiter-Fluor, 22 h; series mostly up to 70.3 µM;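 also: compound given together with 17beta-estradiol as the ER stimulus; nearly all actives have a fitted effect of over 45% in size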
Aromatase (Homo sapiens) = Aromatase (Homo sapiens) (UniProt P11511); experiment: qHTS assay to identify aromatase inhibitors (AID 743083); settings: MCF-7 aro ERE, testosterone-driven ERE luciferase, 24 h; series mostly up to 70.3 µM; also: nearly all actives have a fitted effect of over 55% in size; also: potency is read from the fitted curve at half-maximal effect
[6] = qHTS assay to identify small molecule antagonists of the androgen receptor (AR) signaling pathway - cell viability counter screen (AID 743033; also: nearly all actives have a fitted effect of over 45% in size); settings: AR-bla HEK293 viability, CellTiter-Glo luminescence, 16 h; series mostly up to 58.5 µM
[7] = qHTS assay to identify small molecule antagonists of the androgen receptor (AR) signaling pathway using the MDA cell line - cell viability counter screen (AID 743041; also: nearly all actives have a fitted effect of over 45% in size); settings: MDA-kb2 viability, CellTiter-Fluor, 16 h, cells co-treated with R1881 androgen agonist; series mostly up to 70.3 µM
How it was run: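 Compound exposure lasted 16 h at 37C in MDA-kb2 AR-luc cells stimulated with R1881. Protease-based CellTiter-Fluor reagent was applied for the final 30 min and fluorescence measured.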

[8] = qHTS assay to identify small molecule antagonists of the thyroid receptor (TR) signaling pathway - cell viability counter screen (AID 743064); settings: GH3.TRE-Luc viability, CellTiter-Fluor, 24 h; series mostly up to 70.3 µM; also: nearly all actives have a fitted effect of over 50% in size; also: potency is read from the fitted curve at half-maximal effect
How it was run: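 GH3.TRE-Luc cells, 4 h pre-plating; cpd + T3 1 nM final; 37 °C 23.5 h; CellTiter-Fluor 30 min; fluorescence read.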

[9] = qHTS assay to identify small molecule antagonists of the thyroid receptor (TR) signaling pathway (AID 743065); settings: GH3.TRE-Luc, T3-stimulated luciferase inhibition, 23.5 h; series mostly up to 70.3 µM; also: nearly all actives have a fitted effect of over 55% in size; also: potency is read from the fitted curve at half-maximal effect
How it was run: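 GH3.TRE-Luc rat pituitary cells (two TREs driving luciferase) were dosed with compound, then stimulated with 1 nM T3 (final) for 23.5 h at 37 C. ONE-Glo luminescence was the read-out, with CellTiter-Fluor fluorescence as the cytotoxicity counter-screen.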

[10] = system: thyroid hormone receptor (rat, GH3 cells); experiment: qHTS assay to identify small molecule agonists of the thyroid receptor (TR) signaling pathway (AID 743066; calls by dose curve); settings: GH3.TRE-Luc cells, TR agonist luciferase, 24 h; series mostly up to 83.9 µM
[11] = molecular target: Estrogen receptor (Homo sapiens) (UniProt P03372); experiment: qHTS assay to identify small molecule antagonists of the estrogen receptor alpha (ER-alpha) signaling pathway (AID 743069; active = well fitted curve in the direction sought with a large enough effect in the signal ratio in the repeat runs, not every such curve was filed as active; inconclusive = weak or mixed curves, or effect the other way; inactive = no such curve, though single readings can be large or run the other way; the % refers to the signal ratio); settings: HEK293 ER-alpha-UAS-bla, beta-lactamase ratio, antagonist mode; series mostly up to 69.4 µM
How it was run: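 In this cell-based reporter format, GripTite HEK293 cells harbouring ER-alpha-UAS-bla were grown overnight with 2% charcoal-stripped FBS, dosed with DMSO-dissolved compounds, then challenged with 17beta-estradiol. After 18 hr at 37C, beta-lactamase activity was detected by FRET fluorescence.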

[12] = molecular target: Estrogen receptor (Homo sapiens) (UniProt P03372); experiment: qHTS assay to identify small molecule agonists of the estrogen receptor alpha (ER-alpha) signaling pathway (AID 743075; calls by dose curve; also: potency is read from the fitted curve at half-maximal effect); settings: HEK293 ER-alpha-UAS-bla, beta-lactamase FRET ratio, 18 h; series mostly up to 70.1 µM
[13] = molecular target: Estrogen receptor (Homo sapiens) (UniProt P03372); experiment: qHTS assay to identify small molecule agonists of the estrogen receptor alpha (ER-alpha) signaling pathway using the BG1 cell line (AID 743079); settings: BG1Luc4E2 cells, ERE-luciferase agonist, 22 h; series mostly up to 70.3 µM; also: nearly all actives have a fitted effect of over 20% in size; also: potency is read from the fitted curve at half-maximal effect
[14] = qHTS assay to identify small molecule antagonists of the estrogen receptor alpha (ER-alpha) signaling pathway using the BG1 cell line (AID 743080; calls by dose curve;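 also: BG1 cells stimulated with 17beta-estradiol alongside compound; nearly all actives have a fitted effect of over 25% in size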); settings: BG1Luc4E2 ERE-luciferase antagonist mode, luminescence; series mostly up to 70.3 µM
How it was run: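 Readout is ONE-Glo luminescence, taken 30 min at room temperature after reagent addition, preceded by a CellTiter-Fluor viability read; BG1-Luc-4E2 cells had received compound and 17beta-estradiol for 21.5 h at 37 C.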

[15] = qHTS assay to identify small molecule antagonists of the glucocorticoid receptor (GR) signaling pathway - cell viability counter screen (AID 720693); settings: GR-bla HeLa viability, CellTiter-Glo luminescence, 18 h, with 5 nM dexamethasone present; series mostly up to 58.5 µM; also: nearly all actives have a fitted effect of over 55% in size
[16] = molecular target: Androgen receptor (Homo sapiens) (UniProt P10275); experiment: qHTS assay to identify small molecule antagonists of the androgen receptor (AR) signaling pathway (AID 743035; active = well fitted inhibition curve with a large enough effect in the signal ratio in the repeat runs, not every such curve was filed as active; inconclusive = weak or mixed curves, or effect the other way; inactive = no such curve, though single readings can be large or run the other way; the % refers to the signal ratio; also: potency is read from the fitted curve at half-maximal effect); settings: HEK293 AR-UAS-bla, R1881-stimulated, beta-lactamase FRET, 16 h; series mostly up to 58.5 µM
How it was run: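 Reporter HEK293 cells were exposed to compounds and R1881 overnight (16 h, 37C); beta-lactamase activity was then quantified by FRET fluorescence.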

[17] = molecular target: Androgen receptor (Homo sapiens) (UniProt P10275); experiment: qHTS assay to identify small molecule agonists of the androgen receptor (AR) signaling pathway (AID 743036; active = well fitted activation curve with a large enough effect in the signal ratio in the repeat runs, with a control signal flat, not every such curve was filed as active; inconclusive = weak or mixed curves, or effect the other way; inactive = no such curve, though single readings can be large or run the other way; the % refers to the signal ratio); settings: HEK293 AR-UAS-bla GripTite, beta-lactamase FRET ratio, 16 h; series mostly up to 62.4 µM
How it was run: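 AR-bla HEK293 cells, 2,000/well; 4 h preincubation 37C/5% CO2; compound (DMSO) 16 h at 37C; LiveBLAzer B/G FRET substrate 2 h RT; fluorescence intensity read-out.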

[18] = molecular target: Androgen receptor (Homo sapiens) (UniProt P10275); experiment: qHTS assay to identify small molecule antagonists of the androgen receptor (AR) signaling pathway using the MDA cell line (AID 743042; also: nearly all actives have a fitted effect of over 55% in size); settings: MDA-kb2 AR-luc, MMTV luciferase, R1881 antagonist, 16 h; series mostly up to 70.3 µM
How it was run: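 MDA-kb2 breast carcinoma cells carrying MMTV-luciferase (AR/GR responsive) were co-treated with compounds and the agonist R1881 for 16 h at 37C. Inhibition read as ONE-Glo luminescence; CellTiter-Fluor fluorescence measured in parallel for cytotoxicity.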

[19] = molecular target: Androgen receptor (Homo sapiens) (UniProt P10275); experiment: qHTS assay to identify small molecule agonists of the androgen receptor (AR) signaling pathway using the MDA cell line (AID 743040; also: nearly all actives have a fitted effect of over 20% in size); settings: MDA-kb2 AR-luc cells, MMTV luciferase, 16 h; series mostly up to 70.3 µM
How it was run: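 Testing was done with the MDA-kb2 AR-luc line, a human breast carcinoma stably transfected with MMTV-luciferase containing AR and GR response elements. Cells were exposed 16 h at 37C before ONE-Glo luminescence detection.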

Measured: Potency

Chain of Estrogen receptor (Homo sapiens) (P03372 whole entry, looked up): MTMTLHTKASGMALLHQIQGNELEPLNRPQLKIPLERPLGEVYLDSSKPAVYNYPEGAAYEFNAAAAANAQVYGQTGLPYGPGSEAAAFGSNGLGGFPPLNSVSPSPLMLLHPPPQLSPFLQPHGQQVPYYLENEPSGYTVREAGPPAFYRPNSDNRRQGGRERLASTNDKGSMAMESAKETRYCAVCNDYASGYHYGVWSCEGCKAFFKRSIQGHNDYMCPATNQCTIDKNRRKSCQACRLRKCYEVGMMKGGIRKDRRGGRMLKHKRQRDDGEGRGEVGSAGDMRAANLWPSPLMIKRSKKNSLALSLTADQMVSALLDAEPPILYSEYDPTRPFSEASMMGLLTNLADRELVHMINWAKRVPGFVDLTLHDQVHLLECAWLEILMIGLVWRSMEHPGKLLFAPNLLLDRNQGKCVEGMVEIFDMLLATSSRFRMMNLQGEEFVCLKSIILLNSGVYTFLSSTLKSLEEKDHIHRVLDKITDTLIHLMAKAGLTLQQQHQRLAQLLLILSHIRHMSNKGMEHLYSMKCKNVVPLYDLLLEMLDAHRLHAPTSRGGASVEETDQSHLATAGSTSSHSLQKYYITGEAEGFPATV
Chain of Aromatase (Homo sapiens) (P11511 whole entry, looked up): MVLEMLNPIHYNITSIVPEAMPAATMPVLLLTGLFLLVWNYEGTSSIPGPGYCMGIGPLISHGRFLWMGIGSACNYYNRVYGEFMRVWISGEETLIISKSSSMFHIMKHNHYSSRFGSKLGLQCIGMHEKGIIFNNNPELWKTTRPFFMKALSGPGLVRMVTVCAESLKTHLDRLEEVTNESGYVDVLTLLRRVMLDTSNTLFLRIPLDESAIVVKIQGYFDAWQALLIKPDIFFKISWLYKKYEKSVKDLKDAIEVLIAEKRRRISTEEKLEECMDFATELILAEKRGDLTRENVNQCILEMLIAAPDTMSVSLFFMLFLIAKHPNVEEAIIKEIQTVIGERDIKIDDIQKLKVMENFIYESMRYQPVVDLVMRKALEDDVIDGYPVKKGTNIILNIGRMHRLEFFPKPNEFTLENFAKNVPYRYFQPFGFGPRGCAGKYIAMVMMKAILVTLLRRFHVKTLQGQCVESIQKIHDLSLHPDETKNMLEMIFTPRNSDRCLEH
Chain of Androgen receptor (Homo sapiens) (P10275 whole entry, looked up): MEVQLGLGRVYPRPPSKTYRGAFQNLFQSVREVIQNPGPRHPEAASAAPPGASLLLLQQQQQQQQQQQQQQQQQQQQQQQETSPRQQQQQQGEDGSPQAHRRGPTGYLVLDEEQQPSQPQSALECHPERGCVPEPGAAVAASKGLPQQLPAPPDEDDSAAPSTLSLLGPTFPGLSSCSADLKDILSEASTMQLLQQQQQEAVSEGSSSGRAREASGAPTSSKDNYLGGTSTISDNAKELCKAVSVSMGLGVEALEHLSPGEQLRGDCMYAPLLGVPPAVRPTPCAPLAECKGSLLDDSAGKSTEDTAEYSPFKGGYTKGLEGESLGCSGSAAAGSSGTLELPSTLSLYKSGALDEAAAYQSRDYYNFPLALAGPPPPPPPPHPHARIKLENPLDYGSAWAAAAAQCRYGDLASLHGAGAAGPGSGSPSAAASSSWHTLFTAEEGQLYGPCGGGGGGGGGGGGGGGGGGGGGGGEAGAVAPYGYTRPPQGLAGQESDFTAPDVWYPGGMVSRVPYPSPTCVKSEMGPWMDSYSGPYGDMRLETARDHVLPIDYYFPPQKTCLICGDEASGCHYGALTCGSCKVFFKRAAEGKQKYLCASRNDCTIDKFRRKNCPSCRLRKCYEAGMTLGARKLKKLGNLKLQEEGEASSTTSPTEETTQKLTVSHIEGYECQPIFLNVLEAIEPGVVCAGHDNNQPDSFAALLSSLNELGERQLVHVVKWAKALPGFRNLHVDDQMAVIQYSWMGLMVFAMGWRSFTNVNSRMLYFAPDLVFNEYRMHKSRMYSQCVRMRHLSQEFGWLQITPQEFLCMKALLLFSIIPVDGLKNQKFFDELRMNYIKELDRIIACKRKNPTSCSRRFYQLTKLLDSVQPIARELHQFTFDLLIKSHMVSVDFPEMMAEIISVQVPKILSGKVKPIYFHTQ

CC(Cc1cccc(C(F)(F)F)c1)NCCOC(=O)c1ccccc1 (stereo not drawn)
active: [1] 18.8 µM | [2] 23.7 µM | [3] 26.6 µM | Aromatase (Homo sapiens) 29.8 µM
inactive: [4] | [5]

Cc1ccc(C(=O)C(C)CN2CCCCC2)cc1 (stereo not drawn)
active: [1] 23.7 µM and 26.6 µM | [2] 29.8 µM | [3] 26.6 µM
26.6 µM (active) and inactive: [13]
not listed: [15] | [16] | [17] | [18] | [19]
inactive: all other assays above

CC(C)(C)c1ccc(S)cc1
inactive: [15] | [6] | [7] | [9] | [10] | [4] | [12] | [5] | Aromatase (Homo sapiens)

CCCCCC(CO)CCC (stereo not drawn)
inactive: [15] | [3] | [6] | [8] | [9] | [10] | [4] | Aromatase (Homo sapiens)

CCCCOCCOCCOCCOCCO
not listed: [1] | [2] | [13] | [16] | [17] | [18] | [19]
inactive: all other assays above

c1ccc(-c2nc[nH]c2-c2ccccc2)cc1
inactive: [15] | [6] | [7] | [8] | [10] | [4] | [5] | Aromatase (Homo sapiens)

C1CCC2OC2C1 (stereo not drawn)
not listed: [13] | [15] | [19]
inactive: all other assays above

CC(=O)SCc1ccco1
not listed: [15]
inactive: all other assays above

COc1ccc([C@@H]2Sc3ccccc3N(CCN(C)C)C(=O)[C@@H]2OC(C)=O)cc1
inactive: [15] | [6] | [7]
active: [8] 23.7 µM

CC[C@]12CCCN3CCc4c(n(c5ccccc45)C(=O)C1)[C@@H]32
inactive: [6] | [7] | [18] | [10] | [4] | [5]
active: [1] 4.52 µM | [2] 4.52 µM | [3] 7.17 µM | [16] 9.1 µM | [8] 8.04 µM | [9] 7.17 µM | Aromatase (Homo sapiens) 11.4 µM

Oc1ccc(Sc2ccc(O)cc2)cc1
inactive: [15] | [7] | [10] | [4] | [14] | [5] | Aromatase (Homo sapiens)
active: [9] 51 µM | [12] 18.2 µM [inconclusive] | [13] 510 nM

Nc1nc(CC(=O)O)cs1
inactive: [1] | [2] | [3] | [7] | [8] | [9] | [10] | [4] | [5] | Aromatase (Homo sapiens)

O=C(C(=O)c1ccc(Br)cc1)c1ccc(Br)cc1
not listed: [15] | [19]
inactive: all other assays above

C[C@@H](C1=C(CCN(C)C)Cc2ccccc21)c1ccccn1
inactive: [15] | [6] | [7] | [10] | [4] | [5]
active: [8] 29.8 µM | [9] 26.6 µM

CC(C)c1cccc(C(C)C)c1NC(=O)NS(=O)(=O)c1cc(C(C)(C)O)co1
inactive: [1] | [2] | [3] | [6] | [7] | [8] | [9] | [10] | [4] | [5]

O=C1[C@H](CC[C@H](O)c2ccc(F)cc2)[C@@H](c2ccc(O)cc2)N1c1ccc(F)cc1
inactive: [15] | [6] | [7] | [10] | [11] | [4] | [12] | [13] | [14] | [5] | Aromatase (Homo sapiens)

COC(=O)CSc1cc(N=c2sc(=O)n3n2CCCC3)c(F)cc1Cl
inactive: [6] | [7] | [18] | [8] | [9] | [10] | [4] | [5] | Aromatase (Homo sapiens)

CCN(CC)C(C)CN1c2ccccc2Sc2ccccc21 (stereo not drawn)
inactive: [2] | [6] | [7] | [11] | [4] | [12] | [13] | [14] | [5] | Aromatase (Homo sapiens)

Source: PubChem BioAssay (Tox21)
